Experimental data as given in the supplement of paper PMC12024424.
Structures can show the parent of a compound that is named as a salt.

The compounds below were run on Staphylococcus aureus Sa2 (MRSA, cystic fibrosis isolate) (assay: growth reduction vs untreated control (OD550); higher = stronger antibacterial activity). Details: 0.1 mM; 24 h.
Experimental: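 Single-dose screen of the MedChem Express Drug Repurposing Library (0.1 mM, 1% DMSO) against planktonic MRSA S. aureus Sa2 (CF isolate) in TSB in 96-well plates, 37 °C aerobic, 24 h. Assays were run in triplicate and repeated twice.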
`O=c1[nH]c2ccccc2n1C1CCN(CCCC(c2ccc(F)cc2)c2ccc(F)cc2)CC1` [Pimozide] gave a growth reduction of 100%.
Work on `C[S+]([O-])CCCCN=C=S` (stereo not drawn) [Sulforaphane] yielded a growth reduction of 97.9%.
`Cc1cc2c(C(C)C)c(O)c(O)c(C=O)c2c(O)c1-c1c(C)cc2c(C(C)C)c(O)c(O)c(C=O)c2c1O` [Gossypol] showed a growth reduction of 98.4%.
Compound `COc1cccc2c1cc([N+](=O)[O-])c1c(C(=O)O)cc3c(c12)OCO3` [Aristolochic acid A] has a growth reduction of 95.3%.
`O=C(O)c1nn(Cc2ccc(Cl)cc2Cl)c2ccccc12` [Lonidamine] showed a growth reduction of 90.9%.
In the case of `Fc1ccc(C(OCCN2CCN(CCCc3ccccc3)CC2)c2ccc(F)cc2)cc1` [Vanoxerine (dihydrochloride)], the growth reduction is reported as 100%.
`Cc1cc2c(C(C)C)c(O)c(O)c(C=O)c2c(O)c1-c1c(C)cc2c(C(C)C)c(O)c(O)c(C=O)c2c1O` [Gossypol (acetic acid)] showed a growth reduction of 99.3%.
For `c1ccc2c(c1)Sc1ccccc1N2CC1CN2CCC1CC2` (stereo not drawn) [Mequitazine], the growth reduction was 99.3%.
`CC[C@H](C)C1O[C@]2(C=C[C@@H]1C)C[C@@H]1C[C@@H](C/C=C(\C)[C@@H](O[C@H]3C[C@H](OC)[C@@H](O[C@H]4C[C@H](OC)[C@H](NC)[C@H](C)O4)[C@H](C)O3)[C@@H](C)/C=C/C=C3\CO[C@@H]4[C@H](O)C(C)=C[C@@H](C(=O)O1)[C@]34O)O2` (stereo partly drawn) [Emamectin (Benzoate)] was tested, and the growth reduction was 98%.
Work on `CCNC1=Nc2ccc(Cl)cc2C(C)(c2ccccc2)O1` (stereo not drawn) [Etifoxine] yielded a growth reduction of 100%.
Work on `Cc1cc2c(C(C)C)c(O)c(O)c(C=O)c2c(O)c1-c1c(C)cc2c(C(C)C)c(O)c(O)c(C=O)c2c1O` [(R)-(-)-Gossypol acetic acid] yielded a growth reduction of 96%.
In the case of `O=C(CNC(=O)c1ccc(C2=NOC(c3cc(Cl)cc(C(F)(F)F)c3)(C(F)(F)F)C2)c2ccccc12)NCC(F)(F)F` (stereo not drawn) [Afoxolaner], the growth reduction is reported as 100%.
With `O=c1c2ccccc2[se]n1-c1ccccc1` [Ebselen] the growth reduction was 99.8%.
